Screening results as filed in PubChem.
The list is not random: actives were taken first. Their share in the collection is about 4.7%.
TRHR agonist = qHTS for Small Molecule Agonists and Allosteric Enhancers of Human TRH Receptor: Primary Screen for Agonists; Thyrotropin-releasing hormone receptor (Homo sapiens), P34981; TRHR cells, calcium flux fluo-8, FDSS agonist mode; activation, % at 2 µM; 360,000 tested, 0.18% active; AID 493084, 2011
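Fluo-8-loaded TRHR cells; 10 s baseline, compound added, kinetic Ca2+ fluorescence read 1/s, agonist mode.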
D1 antag = Antagonist of Human D 1 Dopamine Receptor: qHTS | D(1A) dopamine receptor (Homo sapiens), P21728 | AID 504652, 2011 | HEK293 TREx D1 cells, calcium flux, dopamine EC80; hits give low values | 360,000 tested, 3.2% active | activity change, negative = inhibition, % at 10 µM; in the data active means activity change below about -30%
Target sequence (P21728 whole entry, looked up): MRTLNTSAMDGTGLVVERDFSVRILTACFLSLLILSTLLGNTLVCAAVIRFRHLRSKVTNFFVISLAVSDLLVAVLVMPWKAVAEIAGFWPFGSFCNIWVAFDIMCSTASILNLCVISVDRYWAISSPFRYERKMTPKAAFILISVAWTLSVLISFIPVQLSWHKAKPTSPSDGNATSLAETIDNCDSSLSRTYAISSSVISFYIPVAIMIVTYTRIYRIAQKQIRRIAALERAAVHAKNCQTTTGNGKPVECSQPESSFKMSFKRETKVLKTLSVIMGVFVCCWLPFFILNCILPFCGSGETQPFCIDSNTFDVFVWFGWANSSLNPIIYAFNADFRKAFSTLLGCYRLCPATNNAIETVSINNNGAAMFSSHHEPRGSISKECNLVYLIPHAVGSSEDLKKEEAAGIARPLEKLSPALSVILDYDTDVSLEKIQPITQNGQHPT
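Kinetic fluorescence of a calcium dye serves as the read-out. D1-expressing Hek293 Trex cells, induced overnight at 30 C, are exposed to compound for 180 s before an EC80 dopamine addition, then read 180 s further.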
TRHR enhancer = qHTS for Small Molecule Agonists and Allosteric Enhancers of Human TRH Receptor: Primary Screen for Enhancers | Thyrotropin-releasing hormone receptor (Homo sapiens), P34981 | TRHR cells, fluo-8 calcium fluorescence, EC20 TRH enhancement | enhancement, % at 2 µM | 360,000 tested, 0.66% active; in the data active means enhancement above about 30%
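Enhancer read-out: after compound pinning and an initial kinetic agonist-mode read, an EC20 of TRH (10 nM final) was injected and fluo-8 calcium signal (Ex 480/Em 530) followed at 1 s/cycle for 100 cycles in TRHR-expressing cells.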
D1 agonist = Allosteric Agonists of the Human D1 Dopamine Receptor: qHTS; D(1A) dopamine receptor (Homo sapiens), P21728; HEK293 T-REx D1 cells, calcium flux, agonist mode; activation, % at 2 µM; 360,000 tested, 1% active; AID 504660, 2011
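Tetracycline-induced HEK293 TREx D1 cells, force-coupled to calcium signalling, were dye-loaded with a no-wash calcium kit. Compound was pin-added after a 10 s baseline. Fluorescence was read kinetically at 1 cycle/s for 180 s, with calcium rises flagged as agonism.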
D1 potentiator = Potentiators of Human D1 Dopamine Receptor: qHTS; potentiation, % at 10 µM; HEK293 TREx D1 cells, calcium flux, dopamine EC20 potentiation; 360,000 tested, 0.036% active; in the data active means potentiation above about 30%
Of the large screens only hits and unclear results are named; the others gave an inactive call. Unless noted, no stated cut-off is given here; in the data, active means activation above about 30%; inactive means the rest.

O=C(O)CNC(=O)/C(=C/c1ccco1)NC(=O)/C=C/c1ccccc1	D1 antag -36, D1 agonist 270
COc1cccc(NC(=O)c2sc3nc(C)c(C(=O)Nc4ccc(C)cc4C)c(-c4ccco4)c3c2N)c1	D1 agonist 35.5
CC(C)c1cc(C(=O)Nc2cccc(Cl)c2)no1	none
CCOC(=O)c1cnc2ccc(Cl)cc2c1Nc1ccc(S(=O)(=O)Nc2ncccn2)cc1	none
COC(=O)c1ccc(NC(=O)CC2C(=O)N(c3cccc(F)c3)C(=O)N2CC(C)C)cc1 (stereo not drawn)	D1 antag -33
COc1ccc(OCCCCn2c(CO)nc3ccccc32)cc1	D1 antag -53
Cc1ccc(S(=O)(=O)NCc2ccc(C(=O)NCCCN3CCC(Cc4ccccc4)CC3)cc2)cc1	D1 antag -82.8
CCSc1nnc(NC(=O)C(C)Sc2nc3ccccc3[nH]2)s1 (stereo not drawn)	TRHR enhancer 36
COc1ccc(-c2noc(CCCC(=O)NC3CCCCC3)n2)cc1	D1 antag -37
O=C(CNCc1ccccc1Cl)Nc1ccc2c(c1)OCCO2	none
Cc1ccc(-n2nc3c(N4CCCC(C(=O)NCc5ccccc5C)C4)nnc(C)c3c2C)cc1 (stereo not drawn)	D1 agonist 44, D1 potentiator 53
Cc1cccc(NC(=O)CN2c3ccccc3S(=O)(=O)c3ccccc32)c1C	none
c1cncc(Nc2c3ccccc3nc3ccccc23)c1	D1 antag -30.7
COc1ccc(C(=O)n2nc(-c3ccccc3)nc2N)cc1OC	D1 antag -34.1
CC/C(C)=N/Nc1nc2c(c(=O)[nH]c(=O)n2C)n1CCc1ccccc1	none
Cc1noc(C)c1C(=O)Nc1nc(-c2ccccc2Cl)cs1	none
CC(=O)N1CCC(N(Cc2ccco2)C(=O)Nc2ccc(Br)cc2F)CC1	TRHR enhancer 41
Cc1ccccc1-c1cc2nc(C)c(C)c(=O)n2[nH]1	D1 antag -32.6
O=C(CN1CCCCC1)Nc1nc(-c2ccccc2)cs1	none
COC(C(=O)Nc1ccc(NC(=O)C(OC)c2ccccc2)cc1)c1ccccc1 (stereo not drawn)	none
Cc1c(C(=O)NCCc2ccc(Cl)cc2)sc2nc3n(c(=O)c12)CCC3	none
O=c1oc2ccccc2c2c1C1O[C@](c3ccsc3)(Cc3ccccc31)O2	none
C[C@H](NC(=O)c1nc[nH]c1C(=O)N[C@@H](Cc1ccccc1)C(=O)OC(C)(C)C)C(=O)OCc1ccccc1	none
O=C1c2ccccc2-c2onc3ccc(Oc4ccccc4)c1c23	TRHR enhancer 32
Cc1c(Br)cc(F)c([S+](=O)([O-])N2CCN([S+](=O)([O-])c3ccc4c(c3)OCCO4)CC2)c1F	none
CCCN1CCN(CCCNC(=O)c2ccc3c(c2)sc2nc(-c4ccc(OC)cc4)cn23)CC1	none
CC(OC(=O)Cn1[nH]c(=O)c2ccccc2c1=O)C(=O)Nc1ccc(F)cc1 (stereo not drawn)	D1 antag -30
COc1ccc(-c2nc3cccc(C)n3c2NCc2ccco2)cc1OC	D1 antag -31
Nc1c2c(nc3ccn(-c4ccccc4)c(=O)c13)CCCCC2	D1 antag -35
Cc1ccccc1OCC(=O)Nc1ccccc1C(=O)OCc1cc(=O)n2ccsc2n1	none
O=C(/C=C/c1ccc2c(c1)OCO2)NCCSCc1ccc(Cl)cc1Cl	none
COc1cc2c(c(OC)c1OC)-c1c(cc3c(c1OC)OCO3)C1OC2[C@@H](C)[C@H]1C (stereo partly drawn)	D1 antag -45.9
Cc1cc2c(s1)c1cnn(Cc3ccc(C(C)C)cc3)c(=O)c1n2C	none
Cc1ccc(NC(=S)NNC(=O)Cn2nc([N+](=O)[O-])cc2C)cc1	none
CCOC(=O)c1cc2c(=O)n3ccccc3nc2n(CC(C)C)c1=NC(=O)COc1ccc(Cl)cc1	D1 antag -39
CCCNC(=O)C1CCC(Cn2c(=O)c3sccc3n(CC(=O)NCc3ccccc3)c2=O)CC1 (stereo not drawn)	none
